Assay results taken from PubChem BioAssay AID1159580 (chemical genetic matrix, 2015).
Where “and” joins values, the source holds several entries; their conditions need not be identical. Equal values may be shown once. The whole screen tested about 5,500 compounds, of which about 2,000 (36%) were called active. Roughly 18% stayed inconclusive and do not appear here. No stated cut-off is given here; in the data, active means normalized growth mostly below about 0.91 (no sharp cut-off); inconclusive means no clear call, values can overlap the other calls; inactive means mostly above about 0.92. The list shows a part of the results.

Experiment: chemical genetic growth profiling, strain panel (AID 1159580);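 further: tested at 20 µM; growth read once vehicle control cultures reached saturation at 30 °C; 1 = growth at the plate median or of vehicle wells; lower values mean less growth of the strain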
Conditions: S. cerevisiae deletion strains, growth OD

Measured: normalized growth

Oc1ccc(Cl)c2cccnc12
active: locus YAL021C, strain ccr4, hits give low values 0.0729 | locus YAL026C, strain drs2, hits give low values 0.0768 | locus YAL030W, strain snc1, hits give low values 0.0588 | locus YBL061C, strain skt5, hits give low values 0.0618 | locus YBR009C, strain hhf1, hits give low values 0.0586 | locus YBR021W, strain FUR4, hits give low values 0.11 | locus YBR023C, strain chs3, hits give low values 0.0665 | locus YBR171W, strain sec66, hits give low values 0.0765 | locus YBR229C, strain ROT2, hits give low values 0.0466 | locus YBR231C, strain swc5, hits give low values 0.0699 | locus YBR279W, strain paf1, hits give low values 0.0591 | locus YCL011C, strain gbp2, hits give low values 0.0563 | locus YCL016C, strain dcc1, hits give low values 0.119 | locus YCL029C, strain bik1, hits give low values 0.0654 | locus YCL069W, strain vba3, hits give low values 0.0931 | locus YCR088W, strain abp1, hits give low values 0.0863 | locus YDL005C, strain med2, hits give low values 0.14 | locus YDL035C, strain GPR1, hits give low values 0.0492 | locus YDL040C, strain nat1, hits give low values 0.169 | locus YDL074C, strain BRE1, hits give low values 0.0799 | locus YDL101C, strain DUN1, hits give low values 0.0585 | locus YDL185W, strain tfp1, hits give low values 0.0618 | locus YDL192W, strain arf1, hits give low values 0.0648 | locus YDR001C, strain nth1, hits give low values 0.113 | locus YDR069C, strain doa4, hits give low values 0.0629 | locus YDR101C, strain arx1, hits give low values 0.0618 | locus YDR137W, strain rgp1, hits give low values 0.102 | locus YDR159W, strain sac3, hits give low values 0.284 | locus YDR162C, strain NBP2, hits give low values 0.0481 | locus YDR195W, strain ref2 0.112 | locus YDR297W, strain sur2, hits give low values 0.0577 | locus YDR318W, strain mcm21, hits give low values 0.0654 | locus YDR334W, strain swr1, hits give low values 0.0718 | locus YDR335W, strain msn5, hits give low values 0.0632 | locus YDR388W, hits give low values 0.0579 | locus YDR392W, strain spt3, hits give low values 0.12 | locus YDR502C, strain sam2, hits give low values 0.0635 | locus YEL003W, strain gim4, hits give low values 0.0561 | locus YEL037C, strain rad23, hits give low values 0.0834 | locus YEL061C, strain CIN8 (second series), hits give low values 0.113 | locus YEL061C, strain CIN8, hits give low values 0.0497 | locus YER015W, strain faa2, hits give low values 0.0605 | locus YER016W, strain bim1, hits give low values 0.0613 | locus YER110C, hits give low values 0.0829 | locus YER111C, strain swi4, hits give low values 0.0714 | locus YER155C, strain BEM2 (second series), hits give low values 0.0997 | locus YER155C, strain BEM2, hits give low values 0.0681 | locus YER167W, strain BCK2, hits give low values 0.0524 | locus YFR010W, strain ubp6, hits give low values 0.0733 | locus YGL078C, strain dbp3, hits give low values 0.0711 | locus YGL086W, strain mad1, hits give low values 0.0668 | locus YGL167C, strain pmr1, hits give low values 0.0738 | locus YGL173C, strain kem1, hits give low values 0.0702 | locus YGL227W, strain vid30, hits give low values 0.128 | locus YGL240W, strain doc1, hits give low values 0.0706 | locus YGL248W, strain PDE1, hits give low values 0.0483 | locus YGL253W, strain hxk2, hits give low values 0.0835 | locus YGR078C, strain PAC10, hits give low values 0.0502 | locus YGR135W, strain pre9, hits give low values 0.066 | locus YGR252W, strain gcn5, hits give low values 0.174 | locus YHR013C, strain ard1, hits give low values 0.101 | locus YHR027C, strain rpn1, hits give low values 0.0624 | locus YHR030C, strain SLT2, hits give low values 0.0509 and 0.106 | locus YHR079C, strain IRE1 (second series), hits give low values 0.0587 | locus YHR079C, strain IRE1, hits give low values 0.127 | locus YHR094C, strain hxt1, hits give low values 0.0631 | locus YHR129C, strain ARP1, hits give low values 0.0599 | locus YHR142W, strain chs7, hits give low values 0.0877 | locus YHR200W, strain rpn10, hits give low values 0.0662 | locus YIL066C, strain RNR3, hits give low values 0.0495 | locus YIL073C, strain SPO22, hits give low values 0.111 | locus YIL125W, strain kgd1, hits give low values 0.0705 | locus YIR030C, strain dcg1, hits give low values 0.0597 | locus YJL092W, strain hpr5, hits give low values 0.0945 | locus YJL095W, strain BCK1 (second series), hits give low values 0.0605 | locus YJL095W, strain BCK1, hits give low values 0.0616 and 0.0998 | locus YJL115W, strain asf1, hits give low values 0.146 | locus YJL129C, strain trk1, hits give low values 0.0826 | locus YJL134W, strain LCB3, hits give low values 0.0525 | locus YJL154C, strain vps35, hits give low values 0.102 | locus YJL164C, strain tpk1, hits give low values 0.0587 | locus YJL166W, strain qcr8, hits give low values 0.059 | locus YJL168C, strain set2, hits give low values 0.0636 | locus YJL187C, strain SWE1 (second series), hits give low values 0.0476 | locus YJR043C, strain POL32, hits give low values 0.0636 | locus YJR066W, strain TOR1, hits give low values 0.0218 | locus YKL009W, strain mrt4, hits give low values 0.0954 | locus YKL068W, hits give low values 0.0759 | locus YKL085W, strain MDH1 (second series), hits give low values 0.0618 | locus YKL085W, strain MDH1, hits give low values 0.0618 | locus YKL160W, strain elf1, hits give low values 0.082 | locus YKR001C, strain vps1, hits give low values 0.0627 | locus YKR026C, strain gcn3, hits give low values 0.122 | locus YKR091W, strain srl3, hits give low values 0.135 | locus YLL001W, strain dnm1, hits give low values 0.0833 | locus YLL026W, hits give low values 0.0593 | locus YLL041C, strain sdh2, hits give low values 0.065 | locus YLR027C, strain aat2, hits give low values 0.0538 | locus YLR039C, strain RIC1, hits give low values 0.0942 | locus YLR058C, strain SHM2, hits give low values 0.0495 | locus YLR102C, strain apc9, hits give low values 0.0664 | locus YLR113W, strain HOG1, hits give low values 0.168 | locus YLR221C, strain rsa3, hits give low values 0.0599 | locus YLR258W, strain gsy2, hits give low values 0.0596 | locus YLR262C, strain YPT6 (second series), hits give low values 0.108 | locus YLR262C, strain YPT6, hits give low values 0.103 | locus YLR268W, strain sec22, hits give low values 0.0689 | locus YLR320W, strain mms22, hits give low values 0.0776 | locus YLR330W, strain CHS5, hits give low values 0.0512 | locus YLR342W, strain FKS1 (second series), hits give low values 0.0673 | locus YLR342W, strain FKS1, hits give low values 0.0668 | locus YLR357W, strain rsc2, hits give low values 0.203 | locus YLR370C, strain arc18, hits give low values 0.0765 | locus YLR371W, strain rom2, hits give low values 0.066 | locus YLR384C, strain iki3, hits give low values 0.0582 | locus YLR418C, strain cdc73, hits give low values 0.0923 | locus YML016C, strain PPZ1, hits give low values 0.0462 | locus YML032C, strain rad52, hits give low values 0.0754 | locus YML120C, strain ndi1, hits give low values 0.0565 | locus YML124C, strain tub3, hits give low values 0.0612 | locus YMR058W, strain fet3, hits give low values 0.0641 | locus YMR078C, strain ctf18, hits give low values 0.0785 | locus YMR125W, strain sto1, hits give low values 0.244 | locus YMR129W, hits give low values 0.0599 | locus YMR205C, strain PFK2, hits give low values 0.12 | locus YMR223W, strain ubp8, hits give low values 0.0681 | locus YMR231W, strain pep5, hits give low values 0.0661 | locus YMR263W, strain SAP30, hits give low values 0.0554 | locus YMR307W, strain GAS1, hits give low values 0.132 | locus YNL067W, strain RPL9B, hits give low values 0.049 | locus YNL071W, strain lat1, hits give low values 0.0622 | locus YNL183C, strain NPR1, hits give low values 0.0694 | locus YNL209W, strain ssb2, hits give low values 0.0567 | locus YNL233W, strain BNI4, hits give low values 0.0547 | locus YNL248C, strain rpa49, hits give low values 0.194 | locus YNL250W, strain rad50, hits give low values 0.0731 | locus YNL271C, strain bni1, hits give low values 0.0769 | locus YNL298W, strain CLA4, hits give low values 0.076 | locus YNL307C, strain MCK1, hits give low values 0.0703 | locus YNL322C, strain KRE1 (second series), hits give low values 0.0667 | locus YNL322C, strain KRE1, hits give low values 0.0462 | locus YNR049C, strain mso1, hits give low values 0.0954 | locus YNR052C, strain pop2, hits give low values 0.065 | locus YOL006C, strain TOP1, hits give low values 0.117 | locus YOL147C, strain pex11, hits give low values 0.0602 | locus YOR001W, strain rrp6, hits give low values 0.0711 | locus YOR061W, strain CKA2, hits give low values 0.0478 | locus YOR069W, strain VPS5, hits give low values 0.0472 | locus YOR070C, strain gyp1, hits give low values 0.0596 | locus YOR080W, strain dia2, hits give low values 0.0638 | locus YOR083W, strain WHI5, hits give low values 0.0897 | locus YOR106W, strain vam3, hits give low values 0.0664 | locus YOR136W, strain idh2, hits give low values 0.0784 | locus YOR144C, strain elg1, hits give low values 0.0595 | locus YOR184W, strain ser1, hits give low values 0.0724 | locus YOR231W, strain MKK1, hits give low values 0.115 | locus YOR265W, strain rbl2, hits give low values 0.0564 | locus YOR270C, strain vph1, hits give low values 0.131 | locus YOR290C, strain snf2, hits give low values 0.0717 | locus YOR316C, strain cot1, hits give low values 0.0637 | locus YPL051W, strain arl3, hits give low values 0.062 | locus YPL055C, strain LGE1, hits give low values 0.0714 | locus YPL078C, strain atp4, hits give low values 0.0623 | locus YPL106C, strain sse1, hits give low values 0.096 | locus YPL240C, strain hsp82, hits give low values 0.083 | locus YPL256C, strain CLN2, hits give low values 0.129 | locus YPR119W, strain clb2, hits give low values 0.0694 | locus YPR141C, strain kar3, hits give low values 0.0792 | locus YPR163C, strain tif3, hits give low values 0.0744 | locus YPR167C, strain met16, hits give low values 0.0645 | strain wtn01, hits give low values 0.0639
